Among the data in PubChem BioAssay (NCI) are growth values, retold here.

Some test systems named below: T-47D breast; BT-549 breast; MDA-MB-435 melanoma; SW-620 colon; MCF7 breast; HCT-116 colon; HCC-2998 colon; KM12 colon.
Holding throughout (assay): NCI-60 one-dose screen, 48 h (100 = growth as untreated, 0 = no growth, -100 = all killed)
Holding throughout (details): 10 µM unless noted

Structures are written as SMILES. The panel holds about 83,000 compounds, 20% with a hit somewhere; the sample as a whole holds those more often.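 96-well plates, one dose, 48 hours. Percent growth reported; active if below 10.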 A number with no mark means an inactive call. Activity calls are given as the source filed them.

As for `OCc1ccc(N2CCc3cccc(F)c3C2)cc1Cl`, the growth was 1.88% [0.1 µM] (active) with T-47D breast; 114% [0.1 µM] in the test with BT-549 breast; 111% [0.1 µM] in the test with MDA-MB-435 melanoma; 34.5% [0.1 µM] in the test on SW-620 colon; 12.8% [0.1 µM] in the test with MCF7 breast; 18.1% [0.1 µM] in the test with HCT-116 colon. In addition, the results for the growth with HCC-2998 colon and with KM12 colon were 81% [0.1 µM] and 101% [0.1 µM], respectively.

On to `C#CCOc1ccc2ncnc(NCc3cccc(NC(=O)CCl)c3)c2c1`, for which the growth in the test on T-47D breast was 33.2% [8.25 µM]; with BT-549 breast it was 46.6% [8.25 µM]; with MDA-MB-435 melanoma it was 53.4% [8.25 µM]; in the test on SW-620 colon it was 19.9% [8.25 µM]; with MCF7 breast it was 15.5% [8.25 µM]; in the test on HCT-116 colon it was 14.6% [8.25 µM]. The growth is 99.7% [8.25 µM] in the test on HCC-2998 colon and 59.7% [8.25 µM] in the test on KM12 colon.

As to `O=c1cc(CSc2nnc(SCc3cc(=O)oc4c3ccc3ccccc34)o2)c2ccc3ccccc3c2o1`, the growth in the test with T-47D breast was 78.6%; in the test on BT-549 breast it was 107%; in the test on MDA-MB-435 melanoma, 112%; in the test with SW-620 colon it was 98.1%; in the test on MCF7 breast it was 93.7%; in the test on HCT-116 colon, 104%. Further, the values for the growth in the test on HCC-2998 colon and in the test on KM12 colon were 101% and 98.2%, respectively.

With `CN(C)CCN1C(=O)c2cccc3c(N)ccc(c23)C1=O`, the growth was -2.59% (active) in the test on T-47D breast; 89.9% in the test on BT-549 breast; 39.6% with MDA-MB-435 melanoma; 26.6% with SW-620 colon; -11.3% (active) in the test with MCF7 breast; 15.9% with HCT-116 colon. Besides, the growth in the test on HCC-2998 colon was 48.1%; with KM12 colon, 28.1%.

On to `NC(N)=N/N=C(/c1ccccc1)c1ccc(F)cc1`, for which the growth with T-47D breast is 51.2%; with BT-549 breast, 14.7%; with MDA-MB-435 melanoma it was -19.2% (active); in the test with SW-620 colon it was 28.8%; with MCF7 breast, 12.3%; in the test on HCT-116 colon, 2.71% (active). Moreover, the growth was -43.7% (active) in the test with HCC-2998 colon and -7.82% (active) with KM12 colon.

For `COCCNc1ccc2c3c(cccc13)C(=O)N(CCN(C)C)C2=O`, the growth with T-47D breast was -10.9% (active); in the test with BT-549 breast, 17.7%; with MDA-MB-435 melanoma, 25.9%; in the test on SW-620 colon it was 24.5%; with MCF7 breast it was -16.5% (active); with HCT-116 colon, 10.9%. Moreover, the growth was 28.6% in the test with HCC-2998 colon and 24.9% with KM12 colon.

For the compound `Cn1cc(-c2nonc2-c2cn(C)c3ccc(F)cc23)c2cc(F)ccc21`, the growth in the test with T-47D breast was 64.7%; in the test on BT-549 breast, 68.6%; in the test with MDA-MB-435 melanoma, -4.48% (active); with SW-620 colon, 22.2%; in the test on MCF7 breast it was 27.9%; in the test with HCT-116 colon, 28.2%. Further, the results for the growth in the test on HCC-2998 colon and with KM12 colon were 73% and 33%, respectively.

For `CCCCCCN(CCCCCC)CCC(O)c1ccc2ccccc2c1` (configuration not stated), the growth with T-47D breast was 34.4%; in the test with BT-549 breast, 74.7%; with MDA-MB-435 melanoma, 68.3%; with SW-620 colon it was 48.2%; in the test with MCF7 breast, 26.6%; in the test with HCT-116 colon, 24.3%. For the same compound, the growth in the test on HCC-2998 colon is 44.6%; with KM12 colon, 56.2%.

Turning to `N=C(N)c1ccc(-c2ccc(-c3ccc4ccccc4c3)s2)s1`, the growth in the test with T-47D breast is 7.01% (active); in the test on BT-549 breast, 82.5%; with MDA-MB-435 melanoma, 11.3%; in the test with SW-620 colon, -70.9% (active); in the test on MCF7 breast, -66.7% (active); in the test with HCT-116 colon, -70.5% (active). Moreover, the growth in the test with HCC-2998 colon was -69.1% (active); in the test on KM12 colon it was -27.2% (active).

For `COc1ccc(-c2cc(=O)c3c(OC)c4ccoc4cc3o2)cc1`, the growth in the test on T-47D breast is 87.2%; in the test with BT-549 breast, 113%; in the test on MDA-MB-435 melanoma it was 89.6%; in the test with SW-620 colon, 93.2%; in the test on MCF7 breast it was 98%; in the test on HCT-116 colon, 98%. Besides, the growth in the test with HCC-2998 colon is 106%; in the test with KM12 colon, 100%.

`C=C1C(=O)O[C@H]2[C@H]1CC/C(COC(=O)c1cc3cc(OC)ccc3[nH]1)=C\CC[C@@]1(C)O[C@@H]21`: the growth is -60.6% (active) in the test on T-47D breast; -55.3% (active) in the test on BT-549 breast; -91.9% (active) in the test with MDA-MB-435 melanoma; -75.7% (active) in the test on SW-620 colon; -61.3% (active) with MCF7 breast; -94.8% (active) in the test on HCT-116 colon. Also, the growth was -74.2% (active) in the test with HCC-2998 colon and -67.9% (active) in the test on KM12 colon.

Take `O=[N+]([O-])c1cnc(N2CCN(CC3CC3)CC2)nc1N1CCN(CC2CC2)CC1`: the growth is 100% with T-47D breast; 88.9% with BT-549 breast; 98.1% with MDA-MB-435 melanoma; 90.9% with SW-620 colon; 96.4% in the test with MCF7 breast; 86% in the test with HCT-116 colon. For the same compound, the growth was 99% with HCC-2998 colon and 100% in the test with KM12 colon.

Consider `COc1cccc(Nc2nc(SC)nc(-c3cccc([N+](=O)[O-])c3)c2C#N)c1`, for which the growth is 62.4% with T-47D breast; 96.1% with BT-549 breast; 80.9% in the test on MDA-MB-435 melanoma; 75% with SW-620 colon; 72.9% in the test on MCF7 breast; 28.2% in the test on HCT-116 colon. Further, the growth was 95.3% in the test on HCC-2998 colon and 98.4% with KM12 colon.

Consider `COc1cccc(-c2nc3sccn3c2-c2ccnc(NCCCNS(=O)(=O)c3cccc(F)c3)c2)c1`, for which the growth with T-47D breast is -8.47% (active); in the test on BT-549 breast, 6.32% (active); in the test on MDA-MB-435 melanoma, 12.2%; with SW-620 colon, 50%; in the test on MCF7 breast, 24.8%; in the test on HCT-116 colon it was 20.8%. Besides, the growth is 64.7% in the test with HCC-2998 colon and 23.2% in the test on KM12 colon.
